The source of these data is PubChem BioAssay AID463173 (ICCB-Longwood Screening Facility, Harvard Medical School, 2010).

Out of some 52,000 compounds screened, about 4,300 (8.3%) were called active. Shown is part of a subset that was picked to be rich in actives. Values without a mark were called inactive. Rule as the data show it: active = survival mostly below about 52% (no sharp cut-off); inactive = mostly above about 56%.

The experiment relates to DeltatarO mutant. In words: S. aureus survival, RN4220 and DeltatarO strains – OD600, teichoic acid synthesis inhibitors, primary screen (AID 463173). The note with it: S. aureus RN4220 wild type/DeltatarO growth, OD600, 18 h, hits give low values, screened at 18.75 µg/mL (by protocol).
Regarding `Cc1ccc(CNCc2cccn2-c2nnc(N3CCCC3)s2)cc1`, the survival was 86%.
For `CCOc1ccccc1N1CC(c2nc3ccccc3n2CCCOc2ccccc2)CC1=O` (stereo not given), the survival is 68%.
With `CCCCN(C)CC(O)Cn1cc(/C=C/C(=O)c2ccc(Br)cc2)c2ccccc21` (stereo not given), the survival was 0% (active).
Under `COc1ccc(-c2cc(C(=O)Oc3ccc(C)c(C)c3)c3ccccc3n2)cc1` stands 40% (active).
Regarding `O=C(c1cccn1-c1nnc(N2CCCCC2)s1)N1CCN(c2ccc(Cl)cc2)CC1`, the survival is 69%.
On to `CCOC(=O)Cc1c(C(=O)OCC)nnc2c(-c3ccccc3)c(C)nn12`, for which the survival is 75%.
For `Cc1ccccc1CNC(=O)Cn1c(=O)c2cccn2c2cccnc21` the value was 76%.
For `Cn1c(C(=O)N(Cc2ccccc2)C(C)(C)C)cc2sccc21` the value was 109%; for `Cc1ccc(NC(=O)N2CCN(c3cc(-c4noc(C)n4)ccc3C)CC2)c(C)c1`, 88%; for `Cc1cc(C)c(C(=O)Nc2ccccc2)c(SCC(=O)Nc2ccc(Br)cc2C)n1`, 38% (active).
Take `Cc1cc(C)cc(NS(=O)(=O)c2cc3[nH]c(=O)c(=O)[nH]c3cc2C)c1`: the survival was 87%.
Under `COc1ccc(-c2nc3c(C#N)c[nH]n3c2NC2CCCC2)c(OC)c1` stands 65%.
For the compound `Cc1ccc(OCCn2c(COc3ccc(Cl)cc3)nc3ccccc32)cc1`, the survival was 65%.
For `COc1ccc(Cl)cc1NC(=O)c1noc2c1CCc1ccccc1-2` the value was 71%.
In the case of `CCOc1cc(C2c3c(oc4ccccc4c3=O)C(=O)N2c2ccccn2)ccc1O` (stereo not given), the survival was 109%.
`CC(=O)N1CCc2cc(Br)cc(S(=O)(=O)CCC(=O)Nc3ccc(C)cc3Cl)c21`: the survival is 47% (active).
Under `CC1CN(C(=O)CCC(=O)Nc2cc(F)ccc2F)c2ccccc2S1` (stereo not given) stands 51%; under `CCC1(C)CC(=O)c2c(ccc3oc(C(=O)NCc4ccccc4)c(C)c23)O1` (stereo not given), 44% (active).
In the case of `CCn1c(=O)cc(SCC(=O)Nc2cc(Cl)ccc2OC)c2ccccc21`, the survival is 67%.
For `CCCCC(CC)C(=O)Nc1nnc(C(C)C)s1` (stereo not given) the value was 91%.
As to `Cc1ccc(C)c(N2CCN(C(=O)CCS(=O)(=O)c3ccc4c(c3)CC(=O)N4C)CC2)c1`, the survival is 89%.
Under `CCOC(=O)c1cnc2ccc(OCC)cc2c1NCCN(C)C` stands 95%; under `COc1ccc(NS(=O)(=O)c2ccc3c(c2)CCN3C(=O)CCC(=O)O)cc1Cl`, 93%; under `O=C(Cc1ccccc1)Nc1sc2c(c1C(=O)Nc1ccccc1Cl)CCCC2`, 31% (active).
Under `COc1ccc2nc(NC(=O)c3cc(=O)c4cc(C)cc(C)c4o3)sc2c1` stands 69%; under `Cc1cccc(NC(=O)c2c(NC(=O)c3ccccc3)sc3c2CCC3)c1`, 72%; under `CCC1=Nc2cc(C(=O)NC3CCC(C)CC3)ccc2Sc2ccc(C)cc21` (stereo not given), 39% (active).
Turning to `Cc1nc(-n2nc(C)c(CCC(C)C)c2C)sc1C(=O)Nc1ccc(Br)cc1`, the survival was 50%.
Under `CCc1ccccc1Nc1sc(C(=O)c2cccc(OC)c2)c(N)c1S(=O)(=O)c1ccccc1` stands 72%; under `Cc1cc(F)ccc1NC(=O)Cn1cc(S(=O)(=O)NC(C)C)c(S(=O)(=O)NC(C)C)c1`, 90%; under `COc1ccc(Cl)cc1NC(=O)CCS(=O)(=O)c1cccc2nonc12`, 146%.
For `CCCCN(CC)CCNC(=O)Cn1cc2c(n1)-c1c(oc(C(=O)N3CCCC3)c1C)CC2` the value was 85%; for `CSc1cccc(NC(=O)Cn2nc(C)c3sc4ccccc4c3c2=O)c1`, 83%.
Under `COc1ccc(Cn2c(SCC(=O)Nc3ccc(OC)cc3)nc3ccccc32)cc1` stands 88%; under `CS(=O)(=O)c1ncc(Cl)c(C(=O)N2CCN(c3cccc(Cl)c3)CC2)n1`, 17% (active).
For the compound `CNC(=O)c1c(NC(=O)c2ccc(S(=O)(=O)N3CCCCC3)cc2)sc2c1CCC2`, the survival was 0% (active).
Under `COc1ccccc1C(=O)NCCn1cc(SCc2ccccc2Cl)c2ccccc21` stands 34% (active); under `Cc1ccc(-c2cc(C(=O)Oc3ccccc3Cl)no2)cc1C`, -1% (active); under `CC1=C(c2ccc(C)c(C)c2)S(=O)(=O)N(Cc2ccc(C(=O)NCc3ccc(C)cc3)cc2)C1=O`, 92%.
For `O=c1ccc2cc(S(=O)(=O)Nc3ccc(F)c(Cl)c3)ccc2[nH]1` the value was 89%; for `COc1cccc(-n2c(=O)c3sc4ccccc4c3n(CC(=O)Nc3ccc(F)cc3F)c2=O)c1`, 64%.
As to `Cc1ccccc1C(=O)NC1CCN(Cc2nnnn2C2CCCC2)CC1`, the survival was 101%.
In the case of `CCCCOC(=O)c1ccc(NC(=O)c2ccc3c(c2)CCN3S(=O)(=O)c2ccccc2)cc1`, the survival is 57%.
Under `COc1ccc(-c2nc3sc(CCNC(=O)C(=O)Nc4ccc(OC)c(OC)c4)c(C)n3n2)cc1` stands 84%; under `CCN1CCN(C(c2ccccc2Cl)c2sc3nc(-c4ccco4)nn3c2O)CC1` (stereo not given), 92%; under `CC(=O)Nc1ccc(NC(=O)c2cc(-c3cccs3)on2)cc1`, 78%.
As for `CCOc1ccc(NC(=O)Cn2cc(C(=O)c3ccc(F)cc3)c(=O)c3cc4c(cc32)OCCO4)cc1`, the survival was 65%.
As for `O=C(c1cccc(Cl)c1)N1c2ncnn2C2(CCCCC2)[C@@H]2CCCC[C@@H]21`, the survival is 80%.
Take `CCCC(=O)N1CC(=O)Nc2ccc(Cl)cc2C1c1ccc(F)cc1` (stereo not given): the survival is 50%.
As to `CCC(C(=O)Nc1ccccc1OC)n1c(C(=O)OC)cc2sc(Cl)cc21` (stereo not given), the survival is -6% (active).
Regarding `Cc1ccc(S(=O)(=O)NCC(c2ccc(N(C)C)cc2)N2CCc3ccccc32)cc1C` (stereo not given), the survival is 131%.
Under `CCn1c(=O)n(CC2CCC(C(=O)NC(C)C)CC2)c(=O)c2sccc21` (stereo not given) stands 85%; under `Cc1c(Cl)cccc1-c1ccc(CNCCSc2nnnn2-c2ccccc2)o1`, 62%; under `Cc1ccc(NC(=O)c2cccc3c(=O)c4c([nH]c23)CCCC4)c(C)c1`, 69%.
For the compound `N#C/C(=C\c1ccc(Cl)cc1)c1nc2ccccc2[nH]1`, the survival was 57%.
